Screening results: PubChem, National Center for Advancing Translational Sciences (NCATS)
Sampled rows, rich in hits. Any-hit rate of the full collection: about 2.5%.
miR-21 act – qHTS Assay for Modulators of miRNAs and/orActivators of miR-21; HeLa miR-21 FLuc reporter, luciferase, 48 h; Potency, µM (doses to about 38.3 µM), inactives show top-dose activity change, positive = activation, hits mostly activators; 340,000 tested, under 10 active; AID 2288, 2010;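 note: % of control where 0% means no effect; miR-21 action dims this reporter so a rising signal means less miR-21 action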
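HeLa cells endogenously expressing miR-21, stably carrying CMV-driven firefly luciferase with a downstream miR-21 binding site, 2000 cells/well. Titrations up to approximately 40 uM, 48 hours; luciferase luminescence read.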
TrxR1 substrate – qHTS Assay for Substrates of Mammalian Selenoprotein Thioredoxin Reductase 1 (TrxR1): qHTS | purified TrxR1 substrate turnover, NADPH consumption readout | Potency, µM (top dose mostly 114 µM), for inactives: at the top dose activity change, negative = substrate turnover | hit rate 0.01% among 390,000 | AID 588456, 2011; note: potency is the fitted concentration of half-maximal effect; % is set by controls: 0 for no effect and ±100 for the full control effect; nearly all actives have a fitted effect of over 50% in size
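Rat TrxR1, dispensed at 90 nM, was prereduced with 400 uM NADPH (final) for 5 min at ~22 deg C, then incubated with compound 15 min before 400 uM selenite. A first-read NADPH fluorescence drop versus no-compound background flagged substrates.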
rTrxR1 inhibitor – qHTS Assay for Inhibitors of Mammalian Selenoprotein Thioredoxin Reductase 1 (TrxR1): qHTS | Thioredoxin reductase 1, cytoplasmic (Rattus norvegicus), O89049 | AID 588453, 2011 | Potency, µM (doses to about 114 µM), without a hit: at the highest dose activity change, negative = inhibition, hits mostly inhibitors | recombinant rTrxR1, NADPH fluorescence consumption, selenite substrate | hit rate 1% among 390,000; note: potency is the fitted concentration of half-maximal effect; % is set by controls: 0 for no effect and ±100 for the full control effect; nearly all actives have a fitted effect of over 65% in size
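Rat TrxR1 (90 nM in the dispensed reagent) was pre-reduced with 400 uM NADPH for 5 min at room temperature, then incubated with compound for 15 min. After 400 uM selenite was added, NADPH fluorescence (Ex 340/Em 450 nm) was followed for 8 min.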
Apoferritin bind – qHTS Assay for Identification of Novel General Anesthetics. Ferritin light chain (Equus caballus), P02791. apoferritin/1-aminoanthracene competitive binding, fluorescence. Potency, µM (highest dose often 77.5 µM), without a hit: at the top dose activity change, negative = displacement, hits mostly inhibitors. hit rate 0.074% among 350,000. AID 485281, 2010; note: potency is the fitted concentration of half-maximal effect; % is set by controls: 0 for no effect and ±100 for the full control effect; nearly all actives have a fitted effect of over 20% in size
Target sequence (P02791 2-175 limits assumed): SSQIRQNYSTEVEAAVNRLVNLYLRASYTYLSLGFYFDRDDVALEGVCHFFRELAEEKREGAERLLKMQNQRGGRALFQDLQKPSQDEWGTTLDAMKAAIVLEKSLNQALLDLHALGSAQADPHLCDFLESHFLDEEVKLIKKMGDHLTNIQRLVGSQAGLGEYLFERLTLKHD
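Read-out: endpoint 1-AMA fluorescence, excitation 380 nm and emission 535 nm, after compounds sit 10 min at room temperature with 10 uM horse-spleen apoferritin in 50% saturated 1-AMA/PBS. Values come from four-parameter Hill fits.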
ClpP mod – qHTS Assay for Activators of ClpP; Potency, µM (top dose mostly 57.5 µM), for the others: top-dose activity change, negative = active; purified B. subtilis ClpP, FRET peptide cleavage, 20 min; hit rate 1.9% among 340,000; ATP-dependent Clp protease proteolytic subunit (Bacillus subtilis (strain 168)), P80244; active = well fitted falling curve with a large enough effect; inconclusive = small, poorly fitted or top-dose-only effect; inactive = no such curve, though single readings can be large or run the other way; note: potency is the fitted concentration of half-maximal effect; the source files actives as falling curves though it sought activators and does not explain the sign; nearly all actives have a fitted effect of over 65% in size
Target sequence (P80244 whole entry, looked up): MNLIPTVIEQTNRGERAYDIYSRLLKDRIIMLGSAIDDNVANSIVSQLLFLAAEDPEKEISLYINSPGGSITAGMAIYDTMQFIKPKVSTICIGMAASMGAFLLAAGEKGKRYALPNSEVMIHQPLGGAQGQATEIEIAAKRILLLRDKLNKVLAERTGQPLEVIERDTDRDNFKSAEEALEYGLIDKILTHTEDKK
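ClpP 10 microg/mL final, pH 8 Tris/KCl buffer with BSA, glycerol, Tween-20; compound pinned in; FRET-FV substrate; RT 20 min; Ex320/Em430; ΔFRET vs ADEP 5.8 microM, DMSO, no enzyme.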
* marks the source's active call; other numbers are inactive results; i = inactive; ? = inconclusive; . = not tested or not shown; ! = a repeat was not active; [ ] = another dose, or the depositor's remark. Unless noted, calls come from the whole dose curve; as a rule, active = well fitted curve in the direction sought with a large enough effect; inconclusive = small, poorly fitted or top-dose-only effect, or another doubt; inactive = no such curve, though single readings can be large; an effect the other way counts as inactive or inconclusive.

SMILES	miR-21 act	TrxR1 substrate	rTrxR1 inhibitor	Apoferritin bind	ClpP mod
O=C(c1cc2cc(Cl)ccc2[nH]1)N1CCC2(CC1)OCCO2	-31%	-5%	45µM*	-2%	-16%
C[C@]12CC[C@H](O)C[C@H]1CCC1C2CC[C@]2(C)[C@@H](c3ccc(=O)oc3)C[C@H]3O[C@]132 (some centres undefined)	.	0%	16%	.	0%
COc1ccc(-c2c3c(=O)n(C)c(=O)n(C)c3c3n2-c2ccccc2NC3c2ccccc2OC)cc1 (centres undefined)	-6%	-5%	7%	-3%	?
COCCCNC(=O)c1c(NC(=O)c2ccco2)n(Cc2ccccc2)c2nc3ccccc3nc12	0%	152%	?	128%	16µM*
CC(=O)C1CCC2C3CCC4=CC(=O)CC[C@@]4(C)C3CC[C@]12C (some centres undefined)	.	.	.	-18%	.
CN(C)c1ccc(/C=C2\C(=O)NC(=O)N(Cc3ccc(F)cc3)C2=O)cc1	-3%	-1%	?	-7%	.
CCCCN1C(=O)NC(=O)/C(=C/c2cnc(SC)nc2)C1=O	-1%	3%[57.1 µM]	?	?	-1%
O=C(Cc1ccccc1)NC(Oc1ccccc1Cl)C(Cl)(Cl)Cl (centres undefined)	-6%	10%[57.1 µM]	?	?	0%
CSc1ncc(/C=C2/C(=O)NC(=O)N(C3CCCCC3)C2=O)cn1	-3%	7%[57.1 µM]	11µM*	-21%	0%
CCCCNC(=O)/C(C#N)=c1\s/c(=C\c2ccccc2OC(F)F)c(=O)n1CCCOC	-3%	13%	7%	-6%	8%
O=C1NC(=O)N(c2ccccc2F)C(=O)/C1=C/c1ccc(Oc2ccc([N+](=O)[O-])cn2)cc1	1%	4%	3.5µM*	-20%	-1%
CNc1ccc2oc(C[C@@H]3OC4(CC[C@@H]3C)O[C@H]([C@@H](C)C(=O)c3ccc[nH]3)[C@H](C)C[C@H]4C)nc2c1C(=O)O (some centres undefined)	.	.	.	58%	.
O=C1NC(=O)N(Cc2ccccc2)C(=O)/C1=C/c1cnc(-c2ccccc2)nc1	-12%	-2%[57.1 µM]	6.3µM*	?	.
Cc1ccc(OCC(=O)N2CCN(Cc3cccnc3)CC2)cc1	1%	7%[57.1 µM]	3%	-2%	1%
O=[N+]([O-])c1ccc(Cl)c([N+](=O)[O-])c1	.	1%	2.8µM*	.	-3%
CCC(C)N1C(=O)/C(=C\c2cc3c4c(c2)CCCN4CCC3)C(=O)NC1=S (centres undefined)	-1%	-1%	32µM*	-22%	-2%
COc1ccc(CCNC(=O)c2ccc3c(c2)CCN3S(=O)(=O)c2ccc(C)cc2)cc1OC	19%	0%	31%	77%	10%
CCc1cccc(C)c1N(C(=O)CCl)C(C)COC (centres undefined)	.	.	.	1%	.
O=C(OCc1cc(=O)n2nc(C3CC3)sc2n1)c1ccc(NC(=O)c2ccccc2Cl)cc1	?	2%[57.1 µM]	8%[57.1 µM]	-24%	2%
COc1ccc(/C=C2\C(=O)NC(=S)N(C)C2=O)cc1C	2%	-3%[57.1 µM]	?	-19%	.
Cc1ccc(C2CC(=O)C(C=NCCN3CCN(C(=O)Cc4ccccc4)CC3)=C(O)C2)cc1 (centres undefined)	0%	-15%	7%[57.1 µM]	-19%	32µM*
CCCCCCn1c(O)c(C=NCCN2CCOCC2)c(=O)[nH]c1=O	-2%	0%	15%	-18%	1%
O=C1NC(=O)C2(CCCc3ccc(N(CCCl)CCCl)cc32)N1 (centres undefined)	.	3%	20µM*	.	.
O=C(O)CC1OCC=C2CN3CCC45C6=CC(=O)C(=O)C([N+](=O)[O-])=C6NC4C1C2CC35 (centres undefined)	5%	16µM*	16µM*	-3%	0%
[Hg+][c]1ccccc1	.	-1%	?	.	-3%
SMILES	miR-21 act	TrxR1 substrate	rTrxR1 inhibitor	Apoferritin bind	ClpP mod
CSc1ncc(/C=C2/C(=O)NC(=O)N(c3ccc(C(C)C)cc3)C2=O)cn1	1%	0%	10µM*	7%	1%
CCCCNC(=O)c1c(N)n(CCCOC)c2nc3ccccc3nc12	0%	108%[57.1 µM]	13%[57.1 µM]	362%	25µM*
CCOC(=O)c1cccc(NC(=O)c2cnc(N3CCCCC3)c3ccccc23)c1	16%	4%[57.1 µM]	40%[57.1 µM]	230%	28µM*
COCCNC(=O)c1c(N)n(CCC(C)C)c2nc3ccccc3nc12	22%	106%	-4%	763%	16µM*
CCN1C(=O)/C(=C\c2ccc([N+](=O)[O-])s2)C(=O)NC1=S	4%	.	.	-16%	.
O=C(Nc1ccccc1F)Oc1cccc(OC(=O)Nc2ccccc2F)c1	-43%	3%	4%[57.1 µM]	-1%	1%
Cc1cccc(CN2CCc3nc(N4CCN(c5ccccn5)CC4)ncc3C2)c1	?	5%[57.1 µM]	16%[57.1 µM]	-4%	55%
C=CCN1C(=O)/C(=C/c2ccc(Br)s2)C(=O)NC1=S	?	-2%	6.3µM*	?	1%
CC1(C)CC(=O)c2cc(OCC(=O)N3CCN(Cc4ccccc4)CC3)ccc2O1	-1%	11%[57.1 µM]	-2%[57.1 µM]	81%	.
Cc1cc(S(=O)(=O)NCC(C)C)ccc1OCC(=O)N1CCN(Cc2ccccc2)CC1	13%	7%[57.1 µM]	-54%	-14%	16µM*
C[N+]1([O-])CCC[C@@H]1c1cccnc1 (some centres undefined)	.	.	.	1%	.
CSc1ncc(/C=C2/C(=O)NC(=O)N(C)C2=O)cn1	-2%	0%	14µM*	-20%	0%
Cc1ccsc1/C=C1\C(=O)NC(=S)N(C)C1=O	-9%	7%	32µM*	-13%	1%
Cc1ccc(OCC(=O)N2CCN(CCc3ccncc3)CC2)cc1C	-11%	2%	79µM*	3%	0%
Cc1cc(S(=O)(=O)NC(C)C)ccc1OCC(=O)N1CCN(Cc2ccc3c(c2)OCO3)CC1	22%	10%	23%	-10%	-2%
CC(C)CCNC(=O)c1c(N)n(Cc2ccc3c(c2)OCO3)c2nc3ccccc3nc12	0%	84%	48%	-10%	28µM*
CN1C(=O)/C(=C/c2ccc(Cl)s2)C(=O)NC1=S	-7%	5%	8.9µM*	-4%	.
CCN1CCN(C(=O)COc2ccc3c(c2)C(=O)CC2(CCN(C(C)=O)CC2)O3)CC1	-1%	45%[57.1 µM]	25%[57.1 µM]	353%	32µM*
